The entries come from a sample that favours hits as a whole.
Shiga toxin inh: Shiga toxin inhibition; inhibition, % at 38.7 µM; hit rate 9.2% among 290,000; Vero cells, Shiga toxin protein synthesis inhibition reporter; in the data active means inhibition mostly above about 28%, no sharp cut-off; inactive means mostly below about 43%; further: 0% is about no effect
VACV Venus inh: vaccinia inhibition (Venus reporter). Vaccinia virus Venus reporter expression, fluorescence. hit rate 0.46% among 330,000. Potency, µM (titrated, usually from 36.5 µM), inactives show at the highest dose activity change, negative = inhibition, usual class: inhibitors. AID 720580; calls by dose curve; tested in A549 cells; further: potency means the concentration at half of the fitted maximal effect; on the % scale 0 is the no-effect control and ±100 the full control effect; nearly all actives have a fitted effect of over 30% in size
LASV entry inh: blocks Lassa virus binding to or entry into cells; Potency, µM (titrated, usually from 37.9 µM), inactives show at the top dose activity change, negative = inhibition, hits mostly inhibitors; hit rate 1.2% among 300,000; Lassa virus pseudotype entry inhibition, cell reporter; AID 540256; calls by dose curve; tested in HEK293 cells; further: potency means the concentration at half of the fitted maximal effect; on the % scale 0 is the no-effect control and ±100 the full control effect; nearly all actives have a fitted effect of over 50% in size
CHX counter: affects cycloheximide protein synthesis inhibition readout, counter-screen; hit rate 12% among 300,000; AID 2314; max response, %; cell reporter, cycloheximide protein synthesis inhibition counterscreen; in the data active means max response mostly above about 13%, no sharp cut-off; inactive means mostly below about 14%; further: read at 38.3 µM for the half of the compounds with a filed dose; 0% is about no effect
MARV entry inh: inhibitors of Marburg virus binding or cell entry; Marburg virus pseudotyped entry inhibition, cell reporter; Potency, µM (top dose mostly 37.8 µM), for inactives: at the highest dose activity change, negative = inhibition, usual class: inhibitors; hit rate 1.8% among 300,000; AID 540276; calls by dose curve; tested in HEK293 cells; further: potency means the concentration at half of the fitted maximal effect; on the % scale 0 is the no-effect control and ±100 the full control effect
VACV mCherry inh: vaccinia inhibition (mCherry reporter). Vaccinia virus mCherry reporter infection, fluorescence. hit rate 0.63% among 310,000. AID 720579. Potency, µM (highest dose often 36.5 µM), for inactives: at the top dose activity change, negative = inhibition, hits mostly inhibitors; calls by dose curve; tested in A549 cells; further: potency means the concentration at half of the fitted maximal effect; on the % scale 0 is the no-effect control and ±100 the full control effect; nearly all actives have a fitted effect of over 35% in size
Active calls of the source: *; i = inactive; u = inconclusive; x = no result given; ! = not active in a repeat; [ ] = remark or other dose.

SMILES	Shiga toxin inh	VACV Venus inh	LASV entry inh	CHX counter	MARV entry inh	VACV mCherry inh
CC(=O)C(C)Oc1ccc2c3c(c(=O)oc2c1)CCCC3 (stereo not given)	70	-18%	26%	8	u	-10%
CC(C)(c1ccccc1)c1ccc(OCC(O)CN2CCCC2)cc1 (stereo not given)	-12	u	u	-8	2.8µM*	-23%
COc1cccc(CN2CCc3nnc(CCc4ccccc4)n3CC2)c1OC	x	3%	x	x	x	-5%
O=C(N1CCOCC1)N1CCN(c2nc(-c3ccccc3)cs2)CC1	60	-14%	5%	30*	-13%	-22%
CC(C)=CCc1c(O)ccc2c1OC(c1ccc(O)c(O)c1)CC2=O (stereo not given)	4	-2%	x	14*	x	-24%
CN(N=Nc1ccc([N+](=O)[O-])cc1)c1ccccc1	54*	x	20%	68*	u	x
CC(=O)Nc1ccc(NC(=O)CC(C)n2ccc(C)n2)cc1 (stereo not given)	x	-10%	2%[46.1 µM]	x	x	-9%
COc1ccccc1CNc1nc2c(S(=O)(=O)c3ccc(C)c(C)c3)nnn2c2ccc(Cl)cc12	x	u	x	x	0%[46.1 µM]	u
Cc1cc(C(=O)COc2cccnc2[N+](=O)[O-])c(C)n1-c1ccccc1F	87*	x	x	40*	x	x
CNc1oc(-c2ccc(OCc3ccccc3)cc2)nc1C#N	38	-24%	7%	24*	-21%	-21%
CCc1ccc(C(=O)/C=C/NCc2ccc(F)cc2)cc1	49	-18%	-15%	19*	u	-8%
CCC1CN(Cc2cccc3nccnc23)Cc2cc(OC)ccc2O1 (stereo not given)	x	5%	x	x	x	-8%
COC(=O)c1ccc2nc(NC(=O)C(C)C)sc2c1	98*	-27%	u	52*	u	i
Cc1ccc(C(=O)CSc2cnc3ccccc3n2)cc1C	70*	13%	u	63*	18µM*	-14%
COc1ccc(/C=N/N2C(=O)C3C4C=CC(C4)C3C2=O)cc1[N+](=O)[O-] (stereo not given)	18	0%	u	11	1%[46.1 µM]	8%
O=C(NCc1nnc(SCc2ccc(F)cc2)n1-c1ccccc1)C12CC3CC(CC(C3)C1)C2	-7	u	u	-9	u	u
CC(C)c1nnc(NC(=O)c2nc(S(=O)(=O)Cc3ccccc3)ncc2Cl)s1	75*	u	u	67*	u	u
O=C(Nc1ccccc1)Nc1cccc(-c2cn3cccnc3n2)c1	-4	2%	x	-3	-27%[46.1 µM]	-14%
CC(=O)N[C@@H](Cc1c[nH]c2ccccc12)C(=O)NC1CCCc2ccccc21 (stereo not given in full)	18	-11%	u	1	5%[46.1 µM]	i
N#Cc1ccc(-c2ccc(OCC(O)Cn3nnc4ccccc43)cc2)cc1 (stereo not given)	-2	-25%	1%	2	u	u
CC(=O)Nc1ccc(/C=C(\C#N)C(=O)NC2CCCCC2)cc1	-9	-5%	1%	3	8%[46.1 µM]	i
CN(C)c1c(Cl)cc(/C=C2\C=Cc3ccccc32)cc1Cl	x	-1%	x	x	x	-11%
O=C(c1cc2ccccc2o1)N1CCCC1	6	-13%	x	13	x	23%
CCC(=NCc1ccco1)c1c(O)n(-c2ccc(OC)cc2)c(=O)[nH]c1=O	-5	-12%	1.6µM*	-2	11%[46.1 µM]	-18%
O=C(CSc1nccn1Cc1ccco1)Nc1cccc(F)c1	39*	-11%	2%[46.1 µM]	27*	x	-11%
SMILES	Shiga toxin inh	VACV Venus inh	LASV entry inh	CHX counter	MARV entry inh	VACV mCherry inh
CC(C)(C)NC(=S)NNC(=O)[C@H]1C[C@@H]1c1ccccc1	10	-2%	0.89µM*	9	18%[46.1 µM]	i
CC(C)Cc1nnc(NC(=O)c2ccc([N+](=O)[O-])cc2)s1	23	u	17%	17*	17%	x
Cc1ccc(SCC(=O)c2c(C)nc3ccccn23)cc1	62*	-21%	26%[46.1 µM]	31*	u	-1%
Oc1ccc(NCc2ccccc2OCc2ccccc2F)cc1	5	7%	u	-2	-3%[46.1 µM]	-2%
O=[N+]([O-])c1ccc2nc(-c3ccccc3)[nH]c2c1	25	-19%	-11%	42*	u	-17%
CC(C)N1CCC(N2CCN(Cc3ccc(-c4ccc(Cl)cc4)o3)CC2CCO)CC1 (stereo not given)	7	u	u	2	3.2µM*	-25%
CN1CCN(NC(=O)c2cc(-c3ccc(Br)s3)nc3ccccc23)CC1	-10	-16%	u	-2	u	i

Screens as filed in PubChem.
